# Sfp inh – Sfp phosphopantetheinyl transferase inhibition | actives 3.5% (n = 310,000) | Potency, µM, usual class: inhibitors | Biochemical Sfp PPTase activity, qHTS;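 further: the enzyme is Sfp with the accession as filed and its product quenches rhodamine fluorescence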
#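 Buffer: 50 mM Hepes-Na pH 7.6, 10 mM MgCl2, 0.01% Nonidet P-40, 0.01% BSA. Enzyme 15 nM, pre-exposed to compound 15 min; substrates then added and fluorescence change tracked over 30 min.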
# 12-LOX inh – blocks human arachidonate 12S-lipoxygenase. Potency, µM (doses to about 108 µM), hits mostly inhibitors. actives 1.1% (n = 580,000). P18054. AID 1671190. purified 12hLO, xylenol orange hydroperoxide absorbance
#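 Hydroperoxide product was detected by ferrous iron/xylenol orange as the 573 to 405 nm absorbance ratio. Arachidonic acid at 40 uM (final) was turned over for 30 min at room temperature by 150 nM human 12hLO, pH 7.0 Hepes buffer, after 15 min compound preincubation.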
# VDR inh – inhibitors of human vitamin D receptor | P11473 | Potency, µM, usual class: inhibitors | actives 0.93% (n = 400,000) | VDR-SRC2-3 peptide fluorescence polarization, 2 h
#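 After 23 nl compound addition and a short centrifugation, plates sat for 2 hours at ambient temperature; polarization of fluorescence then indicated loss of VDR binding to peptide SRC2-3.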
# PLK1 PBD inh – inhibitors of human PLK1 polo-box domain binding; actives 2.8% (n = 360,000); Plk1 PBD binding of FITC phosphopeptide, fluorescence polarization; Potency, µM, hits mostly inhibitors; further: series mostly up to about 57 µM; nearly all actives have a fitted effect of over 65% in size
# Target sequence (P53350 whole entry, looked up, the tested form may be a part): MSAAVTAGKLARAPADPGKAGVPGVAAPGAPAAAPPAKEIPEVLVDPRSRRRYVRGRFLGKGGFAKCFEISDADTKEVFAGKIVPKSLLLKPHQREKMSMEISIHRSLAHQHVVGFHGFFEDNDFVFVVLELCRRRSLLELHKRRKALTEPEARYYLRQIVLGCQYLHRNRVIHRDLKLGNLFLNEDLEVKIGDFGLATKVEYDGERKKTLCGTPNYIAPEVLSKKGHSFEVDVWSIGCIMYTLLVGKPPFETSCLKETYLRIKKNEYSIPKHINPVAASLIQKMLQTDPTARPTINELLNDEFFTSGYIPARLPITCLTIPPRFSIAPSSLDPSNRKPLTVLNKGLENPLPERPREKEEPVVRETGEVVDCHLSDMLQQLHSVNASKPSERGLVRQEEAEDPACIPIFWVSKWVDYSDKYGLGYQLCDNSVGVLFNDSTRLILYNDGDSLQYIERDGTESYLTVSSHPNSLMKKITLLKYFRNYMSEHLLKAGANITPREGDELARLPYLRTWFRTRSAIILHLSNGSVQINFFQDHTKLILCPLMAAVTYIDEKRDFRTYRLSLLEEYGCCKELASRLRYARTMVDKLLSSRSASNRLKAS
# Numbers stand for hits; . = inactive; ? = inconclusive; / = no result shown. Rows were chosen to be rich in hits. Some 4.2% of all compounds tested hit in one or more screens of this group. The call rests on the fitted dose curve; in most records, active means well fitted curve in the direction sought with a large enough effect; inconclusive means small, poorly fitted or top-dose-only effect, or another doubt; inactive means no such curve, though single readings can be large; an effect the other way counts as inactive or inconclusive.
SMILES,Sfp inh,12-LOX inh,VDR inh,PLK1 PBD inh
CN(C)CCN(Cc1ccc(Cl)cc1)c1ccccn1,?,.,?,.
O=C(NC(=O)c1ccccc1)C1=C(N2CCCC2)COC1=O,/,.,.,.
O=C(CN1C(=O)c2ccccc2S1(=O)=O)Nc1ccc(S(=O)(=O)N2CCCCC2)cc1,.,?,.,24µM
CCC(=O)Nc1ccc(Cl)c(-c2nc3cc(C)ccc3o2)c1,/,.,/,/
Cc1ccc(-c2nnc3sc(C4COc5ccccc5O4)nn23)cc1 (centres undefined),.,.,.,.
Cn1c(SCC(=O)NC2CCCCC2)nnc1-c1ccc(F)cc1,/,.,/,/
CCN(CC)S(=O)(=O)c1ccc2c(c1)N(CC(=O)NCc1ccccn1)C(=O)CO2,.,.,.,.
C/C(=N\NC(=S)NCc1ccccc1)c1ccc(C)o1,.,16µM,.,.
COc1cc2c(cc1OC)C(c1cc3cc(OC)c(OC)cc3[nH]c1=O)N(C(=O)C1CC1)CC2 (centres undefined),50µM,.,.,.
COc1cccc(NC(=S)Nc2ccc(Br)cc2Cl)c1,.,.,.,.
CCOC(=O)OCC1OC(c2cc(C)cc(C)c2)C=CC1OC(=O)OCC (centres undefined),.,/,/,/
Cc1ccc(S(=O)(=O)CCC(=O)OCC(=O)N(C)c2ccccc2)cc1,/,.,.,.
CC(C)(C)OC(=O)N1CCC[C@H]1C(=O)NCc1ccc(Cl)cc1Cl,.,.,?,26.7µM
O=C(CN1C(=O)c2ccccc2S1(=O)=O)Nc1cccc(S(=O)(=O)N2CCOCC2)c1,/,.,.,.
COc1ccc(C(=O)c2ccc(C)cc2)cc1,/,.,/,/
CC(=O)c1cccc(NC(=O)C2CCCN(S(=O)(=O)c3cccc4cccnc34)C2)c1 (centres undefined),.,.,.,.
CCn1nccc1C(=O)N1CCC2(CC1)NC(=O)N(c1ccccc1)N2,/,5.6µM,/,/
CO/N=C(\C(=O)O)c1csc(NN=C(C)C)n1,35µM,.,.,.
Cc1ccc(OCCSc2nc3ncnc(N)c3[nH]2)cc1,.,.,?,9.47µM
O=C(c1nc(-c2ccc(F)cc2)c2ccccn12)N1CCCC1,/,.,/,/
C/C(=N\Nc1cccc(C(F)(F)F)c1)c1ccc(O)cc1,.,35µM,.,.
Cc1onc(-c2c(Cl)cccc2Cl)c1C(=O)N[C@H]1C(=O)N2[C@H]1SC(C)(C)[C@H]2C(=O)O,.,/,.,/
COC(=O)N1C(=O)[C@@](Cc2ccccc2)(c2ccccc2)N1C(=O)OC,.,.,?,30µM
COc1cc(/C=C(/C(=O)c2cccs2)c2nc3ccccc3[nH]2)cc(OC)c1O,.,?,50.1µM,.
COc1ccc2c(C(F)(F)F)cc(=S)[nH]c2c1,/,35µM,/,/
SMILES,Sfp inh,12-LOX inh,VDR inh,PLK1 PBD inh
Cc1ccc(C(=O)CCC(=O)Nc2ccccc2C)cc1C,.,.,.,.
Cn1c(SCCC#N)nnc1-c1ccc(F)cc1,.,/,/,/
O=C1CC(N2CCN(c3ccc(O)cc3)CC2)C(=O)N1c1ccc2c(c1)OCO2 (centres undefined),39.8µM,.,.,.
O=C(CCN1CCC2CCC(C2)C1)c1ccccc1 (centres undefined),/,.,71µM,13µM
O=C(N/N=C/c1cccc2ccccc12)c1cccnc1,.,11µM,.,.
Cc1cccc(C(=O)Nc2cccc(C(=O)N/N=C/c3ccccn3)c2)c1,.,.,.,.
O=C(CC1Sc2ncnn2C1=O)Nc1ccc(Cl)cc1 (centres undefined),35.5µM,.,.,.
CCC(C)Nc1nc2c(c(=O)[nH]c(=O)n2C)n1Cc1ccccc1Cl (centres undefined),/,.,/,/
COc1cc(OC)cc(-c2c(C#Cc3ccsc3)c3cc(-c4ccc(C(N)=O)cc4)ccc3n2C)c1,/,.,.,.
Cc1ccc(NC(=O)CNCCCN2CCOCC2)cc1S(=O)(=O)N1CCCCC1,79µM,.,.,.
CCn1nccc1C(=O)Nc1ccccc1OC,.,.,.,.
CCc1cccc2c(C(CC(=O)NC(C)CC)c3ccc(OC)c(OC)c3)c[nH]c12 (centres undefined),/,.,/,/
O=C1S/C(=C\C=C\c2ccco2)C(=O)N1c1ccccc1,?,28µM,.,.
CCCCCNC(=O)C(c1cc2ccccc2o1)n1c(=O)c(-c2ccco2)nc2ccccc21 (centres undefined),/,40µM,/,7.5µM
NC1=NC[C@H](c2ccccc2)N1CC1CCCCC1,/,.,.,.
Oc1cc2ccccc2cc1-c1n[nH]c(=S)o1,.,.,?,12µM
CNc1nc(-c2c[nH]c3ccccc23)cs1,56.2µM,?,?,?
COc1cccc(C(=O)Nc2ccc3c(c2)C(=O)c2ccccc2C3=O)c1,.,.,.,26.7µM
CC(C)(CO)NC(=S)NCc1ccco1,15.8µM,?,.,.
Cc1cc(C)n2c(SCC#N)nnc2n1,.,.,.,.
O=C(O)CSc1c2c(nc3cc(C(=O)N4CCOCC4)ccc13)CCCC2,50µM,.,.,.
CCCN1C(=O)SC(CC(=O)Nc2ccccc2)C1=O (centres undefined),.,.,.,.
CCOC(=O)C1CCN(C(=O)CCNS(=O)(=O)c2ccc(C)cc2)CC1,/,.,.,.
O=[N+]([O-])c1ccc(C(=S)N2CCCC2)cc1,50µM,.,.,21µM
CC(=O)c1c[nH]c2cc(F)ccc12,/,.,/,/
SMILES,Sfp inh,12-LOX inh,VDR inh,PLK1 PBD inh
C=C1C(=O)OC2CC1C(OC(C)=O)CC(C)=CCCC(C)=CCC[C@@]2(C)O (some centres undefined),.,/,35µM,/
C=C(C)C(=O)Nc1cccc(C2=NOC3(C2)C[C@H](C(N)=O)N(C(=O)c2ccccc2)C3)c1 (some centres undefined),.,.,.,?
COc1ccc(NC(=S)N2CCN(C(=O)C3CCCO3)CC2)c(OC)c1 (centres undefined),.,.,.,.
O=C(NNc1ccccc1C(F)(F)F)c1sccc1Br,.,39.8µM,?,.
CCOC(=O)N1CCC(N(CCN(C)C)C(=S)Nc2ccccc2C)CC1,.,.,.,.
CC(C)c1ccc(CNc2nc(NCC3CC3)nc3ccsc23)cc1,/,50µM,/,.
O=c1cc(-c2ccc(O)cc2)oc2c(O)c(O)c(O)c(O)c12,4.47µM,.,.,.
Cn1c(Cn2cccn2)nnc1C1CC(NC(=O)c2ccc(F)cc2)C1 (centres undefined),/,.,/,/
CCOC(=O)c1cc(C#N)c(SCC(=O)O)[nH]c1=O,50µM,.,.,.
CN(C)CCCNC(=O)c1ccc2c(c1)N(S(C)(=O)=O)CC2,/,.,/,/
Nc1c(C(=O)c2ccc(Cl)cc2)oc2ccccc12,.,.,.,.
COc1ccc(Cl)cc1C(=O)Nc1ccc(Br)c(C)n1,.,.,.,24µM
CC1=NOC(=O)/C1=C\c1ccc(-c2cccc(Cl)c2)o1,20µM,/,?,0.53µM
COc1cc(C(=S)N(C)C)ccc1O,39.8µM,?,.,9.47µM
COc1cc(/C=C2/SC(=O)NC2=O)ccc1OCc1ccccc1,.,.,.,?
S=C(Nc1cccc2ccccc12)NC1CCCCC1,.,45µM,.,.
COC(=O)CCCCCCCCC(O)CN(C)C (centres undefined),.,.,?,27µM
Cn1c(NC(=O)c2ccc(F)cc2)nc2ccccc21,.,.,.,.
